PubChem BioAssay
Several values for one entry are separate records, joined by “and”; a condition that tells them apart may be missing. Equal entries are not always repeated. Activity calls are given as the source filed them.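 Rule for the calls, unless noted: active = thallium flux through the channel raised or lowered by more than 3 SD from vehicle-only wells, actives on both sides; inactive = the rest.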

Tests used:
[1] = liver-stage malaria parasite growth inhibition, primary screen, cell-based, HepG2, luciferase luminescence, HepG2 viability (AID 624349; in the data active = parasite load remaining mostly below about 12%, no sharp cut-off; inactive = mostly above about 10%;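 note: 100% = mean of DMSO negative control wells on the same plate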); details: P. berghei liver stage in HepG2, luciferase luminescence, concentration not given here; parasite load remaining: stronger effect = lower value; viability: measured here: HepG2 viability without parasites
[2] = Cy5 fluorescence interference with SSB-bound oligo, artefact control for HCV NS3 helicase inhibitor project, biochemical, NIH Clinical Collection, E. coli SSB (AID 743268; call rule not given here)
[3] = tested on: Hepatitis C virus NS3 helicase; assay: HCV NS3 helicase inhibitors, primary screen, biochemical, fluorescence polarization, NIH Clinical Collection (AID 743270; call rule not given here); details: NS3 helicase binding to Cy5-dT15 DNA, stronger effect = higher value, concentration not given here
[4] = target: Single-stranded DNA-binding protein (Escherichia coli (strain K12)) (UniProt P0AGE0); assay: E. coli SSB displacement from DNA, counter-screen for HCV NS3 helicase inhibitor project, biochemical, fluorescence polarization, NIH Clinical Collection (AID 743271; in the data active = inhibition above about 28%); details: stronger effect = higher value, concentration not given here
[5] = fluorescence interference in NS3h assay format, artefact control for HCV NS3 helicase inhibitor project, biochemical, NIH Clinical Collection (AID 743272; call rule not given here;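 note: HCV NS3 helicase with a Cy5 labelled single stranded DNA probe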); details: fluorescence interference counterscreen, stronger effect = lower value
[6] = sensitizers of A549 cells to miR-34 induction, primary screen, imaging, A549 dox-inducible miR-34, nuclei and caspase counts (AID 1347080;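 active = compounds whose cell count with miR-34 switched on is under 0.7 times the count with it off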); details: A549 miR-34 inducible, Hoechst nuclei count, 48 h
[7] = survival rescue of mitochondrial mutant cells in low glucose, primary screen, MELAS cybrids, Rieske KO mouse fibroblasts, CellTiter-Glo (AID 1508586;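 active = mean z-score across replicates of 1.96 or higher in either the MELAS or the Rieske mutant cell line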;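 note: z relative to plate mean and SD of compound and empty wells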)
[8] = viability rescue of complex I mutant cybrids, primary screen, cell-based, galactose medium, ATP luminescence (AID 1645843;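 active = z-score of at least 1.8 in each of two replicates, scored against plate mean and spread of sample wells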;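 note: positive z means more ATP and so rescue of galactose-driven cybrid death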); details: complex I mutant cybrid cells, 72 h, stronger effect = higher value
F380Y = assay: modulators of BK channel variants, profiling panel, selectivity assay, cell-based, U2OS BacMam, thallium flux, beta subunits (AID 1259406); details: at 30 µM;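 note: initial slope of Thallos dye fluorescence rise after thallium is added; log ratio against the mean of 0.3% DMSO vehicle wells on the same plate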
F380Y/beta2Delta = assay: as above; details: at 30 µM
[9] = target: Calcium-activated potassium channel subunit alpha-1 (Homo sapiens) + Leucine-rich repeat-containing protein 26 (Homo sapiens) (UniProt Q12791+Q2I0M4); assay: as above; details: F380Y/Slo1WT/gamma1, at 30 µM
Chain of Calcium-activated potassium channel subunit alpha-1 (Homo sapiens) + Leucine-rich repeat-containing protein 26 (Homo sapiens) (Q2I0M4 whole entry, looked up, one chain of several): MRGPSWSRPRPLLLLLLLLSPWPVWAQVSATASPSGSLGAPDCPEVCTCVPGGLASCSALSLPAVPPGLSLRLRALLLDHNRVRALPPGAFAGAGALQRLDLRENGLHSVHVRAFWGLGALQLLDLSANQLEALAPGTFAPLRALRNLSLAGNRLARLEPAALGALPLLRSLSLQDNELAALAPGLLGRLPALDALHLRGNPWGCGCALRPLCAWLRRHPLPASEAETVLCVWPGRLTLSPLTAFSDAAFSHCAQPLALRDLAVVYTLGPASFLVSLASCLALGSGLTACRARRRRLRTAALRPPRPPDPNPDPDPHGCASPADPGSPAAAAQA

R275C = assay: as above; details: at 30 µM
R275C/beta1 = assay: as above; details: at 30 µM
R275C/beta2Delta = assay: as above; details: at 30 µM
[10] = tested on: Neuropilin-2 / VEGF-C interaction (human); assay: inhibitors of NRP2–VEGF-C binding, biochemical, microplate binding format, z-score (AID 743281; call rule not given here); details: microplate NRP2/VEGF-C binding assay; stronger effect = lower value
[11] = modulation of C. elegans fzo-1 (AID 1259413; call rule not given here;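 note: fzo-1 mutant C. elegans worms in liquid wells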); details: C. elegans fzo-1 modulator screen, mean read-out; stronger effect = higher value
F380Y/beta1 = assay: modulators of BK channel variants, profiling panel, selectivity assay, cell-based, U2OS BacMam, thallium flux, beta subunits (AID 1259406); details: at 30 µM;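 note: initial slope of Thallos dye fluorescence rise after thallium is added; log ratio against the mean of 0.3% DMSO vehicle wells on the same plate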
F380Y/beta4 = assay: as above; details: at 30 µM
R275C/beta4 = assay: as above; details: at 30 µM
R275C/Slo1WT/beta2 = assay: as above; details: at 30 µM
[12] = stronger effect = lower value, cell number ratio, induced over uninduced
[13] = measured here: relative caspase fold change +Dox/-Dox
[14] = measured here: total cells with miR-34 induction, stronger effect = lower value
[15] = measured here: total cells without miR-34 induction
[16] = MELAS cybrid survival, CellTiter-Glo 48 h, stronger effect = higher value
[17] = Rieske KO mouse fibroblast survival, CellTiter-Glo 72 h

COCCCCC(=NOCCN)c1ccc(C(F)(F)F)cc1
56.9%: viability [1]
0.468 and -0.05: z-score [7, 17]
8360 and 9280 and 6710: cell count [6, 15]
2.57 and 0.586 and 0.773: fold change [6, 13]
inactive: parasite load remaining [1] 46.6% | fluorescence ratio [2] 0.97 | inhibition [3] -1.98% | inhibition [4] -0.1% | fluorescence ratio [5] 0.89 | fold change [6, 12] 0.929 and 0.879 and 0.949 | z-score [7, 16] 0.785 and -0.408 | z-score [8] -0.79 and -1.17 | log fold change Tl+ flux (F380Y) -0.0607 | log fold change Tl+ flux (F380Y/beta2Delta) -0.0598 | log fold change Tl+ flux [9] -0.0791 | log fold change Tl+ flux (R275C) -0.0449 | log fold change Tl+ flux (R275C/beta1) 0.0249 | log fold change Tl+ flux (R275C/beta2Delta) 0.0321
7760 and 8160 and 6370: cell count [6, 14]

CO[C@H]1O[C@@H]2O[C@@]3(C)CC[C@H]4[C@H](C)CC[C@@H]([C@H]1C)[C@@]24OO3
inactive: parasite load remaining [1] 32% | fluorescence ratio [2] 1.02 | inhibition [3] -1.97% | inhibition [4] -3.54% | fluorescence ratio [5] 1 | z-score [10] -0.742 | mean signal [11] 291 | log fold change Tl+ flux (F380Y) -0.0298 | log fold change Tl+ flux [9] -0.00699 | log fold change Tl+ flux (R275C) 0.0256 | log fold change Tl+ flux (R275C/beta1) -0.0131 | log fold change Tl+ flux (R275C/beta2Delta) -0.00466
active: log fold change Tl+ flux (F380Y/beta2Delta) -0.0746
66.6%: viability [1]

CC(=O)NCCCCCCNC(C)=O
66.5%: viability [1]
inactive: parasite load remaining [1] 100% | fluorescence ratio [2] 1.01 | inhibition [3] -1.19% | inhibition [4] -3.18% | fluorescence ratio [5] 0.97 | z-score [10] -0.47 | mean signal [11] 268 | fold change [6, 12] 0.955 | z-score [8] 0.325 | log fold change Tl+ flux (F380Y) 0.015 | log fold change Tl+ flux (F380Y/beta2Delta) -0.0186 | log fold change Tl+ flux [9] 0.0164 | log fold change Tl+ flux (R275C) 0.0387 | log fold change Tl+ flux (R275C/beta1) 0.0269 | log fold change Tl+ flux (R275C/beta2Delta) -0.0786
9330: cell count [6, 14]
9770: cell count [6, 15]
1.58: fold change [6, 13]

CC(=O)O[C@@]12CO[C@@H]1C[C@H](O)[C@@]1(C)C(=O)[C@H](O)C3=C(C)[C@@H](OC(=O)[C@H](O)[C@@H](NC(=O)OC(C)(C)C)c4ccccc4)C[C@](O)([C@@H](OC(=O)c4ccccc4)[C@H]21)C3(C)C
76.2%: viability [1]
0.54: z-score [7, 17]
inactive: parasite load remaining [1] 78.3% | fluorescence ratio [2] 0.95 | inhibition [3] 5.15% | inhibition [4] 9.14% | fluorescence ratio [5] 0.93 | z-score [7, 16] -2.05 | log fold change Tl+ flux (F380Y) -0.0323 | log fold change Tl+ flux (F380Y/beta1) -0.0744 | log fold change Tl+ flux (F380Y/beta2Delta) -0.0313 | log fold change Tl+ flux (F380Y/beta4) -0.0802 | log fold change Tl+ flux [9] -0.035 | log fold change Tl+ flux (R275C) -0.041 | log fold change Tl+ flux (R275C/beta2Delta) 0.0412 | log fold change Tl+ flux (R275C/beta4) 0.0296 | log fold change Tl+ flux (R275C/Slo1WT/beta2) 0.000404
active: log fold change Tl+ flux (R275C/beta1) 0.104
